# Source: PubChem BioAssay
# Hits are enriched below; roughly 3.5% of the tested compounds scored in any of these assays.
# BoNT-F LC inh: BoNT F light chain protease inhibition; hit rate 0.22% among 360,000; inhibition, % at 10 µM; AID 588497; Multiplex microsphere protease cleavage assay, flow cytometry; in the data active means inhibition above about 35%, passing the limit was not always enough; inconclusive means no clear call, values can overlap the other calls; further: plate controls were buffer without enzyme for full effect and enzyme alone for no effect
# Autofluor counter: compound fluorescence in toxin protease inhibitor counterscreen; compound autofluorescence counterscreen, microsphere flow cytometry; hits give high values; hit rate 3.1% among 360,000; fluorescence intensity (test concentration not listed); in the data active means fluorescence intensity above about 16000; inconclusive means no clear call, values can overlap the other calls
# BoNT A protease: BoNT A light chain protease inhibition | multiplex microsphere protease substrate cleavage, flow cytometry | inhibition, % at 10 µM | hit rate 0.17% among 360,000 | AID 588499; further: plate controls were buffer without enzyme for full effect and enzyme alone for no effect
# BH1578 lux ind: inducers of Vibrio cholerae quorum light production without autoinducers. AID 588436. hit rate 0.16% among 350,000. V. cholerae BH1578 lux reporter, luminescence, 6 h. activation, % at 18.7 µM; in the data active means activation mostly above about 9.7%, no sharp cut-off; inconclusive means no clear call, values can overlap the other calls; inactive means mostly below about 3.7%
# Anthrax LF prot: anthrax lethal factor protease inhibition; P15917; multiplex microsphere protease cleavage assay, LF; hit rate 0.12% among 360,000; inhibition, % at 10 µM; further: plate controls were buffer without enzyme for full effect and enzyme alone for no effect
# Target sequence (P15917 whole entry, looked up): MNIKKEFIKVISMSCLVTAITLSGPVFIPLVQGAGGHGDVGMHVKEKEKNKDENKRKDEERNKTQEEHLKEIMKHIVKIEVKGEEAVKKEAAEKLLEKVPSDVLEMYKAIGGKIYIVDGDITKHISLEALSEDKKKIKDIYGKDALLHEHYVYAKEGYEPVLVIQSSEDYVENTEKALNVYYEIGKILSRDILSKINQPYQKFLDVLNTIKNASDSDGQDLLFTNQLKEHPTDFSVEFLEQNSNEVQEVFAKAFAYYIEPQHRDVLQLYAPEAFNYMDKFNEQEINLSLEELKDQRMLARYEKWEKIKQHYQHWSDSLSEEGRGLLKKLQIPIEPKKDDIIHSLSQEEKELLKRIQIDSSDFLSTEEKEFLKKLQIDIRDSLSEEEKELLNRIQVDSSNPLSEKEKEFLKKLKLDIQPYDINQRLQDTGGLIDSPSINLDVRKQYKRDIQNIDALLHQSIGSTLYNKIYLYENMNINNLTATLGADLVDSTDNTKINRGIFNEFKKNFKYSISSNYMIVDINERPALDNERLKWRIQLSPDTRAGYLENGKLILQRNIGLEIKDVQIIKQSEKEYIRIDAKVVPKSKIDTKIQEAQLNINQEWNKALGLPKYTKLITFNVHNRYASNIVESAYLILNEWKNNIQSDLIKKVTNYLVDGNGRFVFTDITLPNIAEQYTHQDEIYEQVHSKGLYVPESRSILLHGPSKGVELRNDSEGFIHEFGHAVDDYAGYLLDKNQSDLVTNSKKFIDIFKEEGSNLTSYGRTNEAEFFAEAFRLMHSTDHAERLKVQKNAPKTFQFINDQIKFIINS
# Starred values were filed as active, the others as inactive; i = inactive; ? = inconclusive; . = no result shown. Unless noted, no stated cut-off is given here; in the data, active means inhibition above about 30%; inconclusive means no clear call, values can overlap the other calls; inactive means below that.
SMILES,BoNT-F LC inh,Autofluor counter,BoNT A protease,BH1578 lux ind,Anthrax LF prot
C[C@@H]1CN([C@H](C)CO)C(=O)c2cc(Br)cnc2O[C@H]1CN(C)C(=O)Cc1ccccc1,0.2,3727,-0.1,i,-2.5
Cc1cc(=O)n(-c2ccc3ccccc3n2)[nH]1,-0.3,17043*,-0.3,i,1.0
Cc1ccc(C)c(NC(=O)CSc2nnc(-c3ccco3)o2)c1,-3.3,3391,0.2,i,0.8
COc1ccc(-c2cc(CCCC(=O)NCCc3ccc(OC)cc3OC)no2)cc1,-2.4,24435*,-2.4,i,-2.1
O=C(Nc1ccc(F)cc1F)c1cc(-c2ccco2)on1,0.3,23169*,?,1.7,-1.4
Cc1ccc(C(=O)Nc2nc(=O)n(C)s2)cc1,0.2,22548*,?,-0.2,-1.7
CCc1c(C)c2ccc(O)c(CN(C)C)c2oc1=O,1.2,22113*,2.3,i,-0.5
Cc1cc(C)c(C(=O)c2ccc(C(=O)NC(C)(C)C)cc2)c(C)c1,-3.6,11865,-0.4,-0.4,-3.0
CCOC(=O)c1c(-c2ccc(C)o2)csc1NC(=S)NC(=O)c1cccs1,-7.0,2109,-0.6,i,-1.4
CCSc1ncccc1C(=O)N[C@@H](CCSC)C(=O)OC,.,.,.,-0.3,.
COC(=O)CN1C(=O)C2(OCCCO2)c2cc(Br)ccc21,4.2,23376*,0.1,i,0.5
Cc1nnc(NC(=O)CSCc2ccccc2)s1,-11.8,6166,-0.6,1.1,-7.8
O=C(c1cnn2c(C(F)(F)F)cc(-c3ccc4c(c3)OCO4)nc12)N1CCCC1,-0.1,21315*,?,-6.0,-1.0
Cc1nc(SC(C(=O)c2ccccc2)c2ccccc2)n[nH]1 (configuration not stated),4.6,20864*,3.7,2.0,-0.3
COCCn1c(SCC(=O)Nc2ccc3c(c2)OCCO3)nnc1-c1c[nH]c2ccccc12,-0.3,22982*,1.8,-0.4,-5.4
COc1ccc(-c2c(NC(C)=O)n(C)c3ccccc3c2=O)cc1,16.6,16417*,?,1.4,-14.1
Cn1c(SCc2ccc(Br)cc2)nnc1-c1ccncc1,-10.0,7231,-0.4,i,-7.2
COc1ccc(CCNC(=O)Cn2nnc(-c3cccc(OC)c3OC)n2)cc1OC,-3.2,22884*,-1.0,-0.1,-2.4
O=C(NCc1ccc(F)cc1)c1cc(-c2ccco2)on1,-5.6,23399*,-3.2,-0.2,-1.8
Cc1ccc2nsnc2c1S(=O)(=O)NCc1cccnc1,-2.9,22869*,-0.7,-1.7,-1.7
O=C(Nc1ccc(-n2nncc2-c2ccco2)cc1)c1cc2ccccc2oc1=O,7.0,20140*,1.8,-0.2,0.6
CCN1CCN(S(=O)(=O)c2ccc(OC)c3ccccc23)CC1,?,4013,-2.2,0.2,4.8
Oc1ccccc1OCc1nc2ccccc2s1,0.2,22098*,2.4,i,-4.2
COc1ccccc1C(=O)NN=C1CCN(Cc2ccccc2)CC1,-2.7,2319,0.1,-0.3,0.0
Cn1c(CN2CCCCC2)nc2cc(NC(=O)c3ccccc3Cl)ccc21,-4.1,20760*,-1.7,-0.2,-2.0
SMILES,BoNT-F LC inh,Autofluor counter,BoNT A protease,BH1578 lux ind,Anthrax LF prot
Cc1cc(C)c(C(=O)COC(=O)Cn2cnnn2)cc1C,4.3,14900,3.1,-1.8,-0.2
COc1ccc(N(C(=O)c2snc(C(N)=O)c2N)C(C(=O)NC2CCCCC2)c2ccc(F)cc2)c(OC)c1 (configuration not stated),3.6,3567,2.8,-0.5,-2.0
CCN1CCN(S(=O)(=O)c2cccc([N+](=O)[O-])c2)CC1,0.2,3152,0.4,.,-0.3
N#Cc1c(SCC(N)=O)nsc1SCc1ccc(Cl)cc1,-0.8,22700*,?,i,-2.6
Cc1ccnc(NS(=O)(=O)c2ccc(N=CC3=C(O)CC(C)(C)CC3=O)cc2)n1,1.6,22067*,?,-1.0,-0.8
COc1cccc(/C=N/NC(=O)CC2C(=O)NN=C2C)c1O (configuration not stated),-1.4,20430*,0.7,12.5,-2.9
O=C(CCc1ccccc1)N1CCN(S(=O)(=O)c2cccs2)CC1,1.3,5187,2.8,i,-2.6
CC(=O)Nc1ccc(S(=O)(=O)NC2(C(F)(F)F)NC(=O)N(c3ccccc3F)C2=O)cc1 (configuration not stated),0.5,2271,-0.3,-0.4,-0.5
COc1ccccc1N(CN1CCCC1=O)C(=O)COc1ccccc1,-2.6,16310*,-0.5,5.3,-0.1
Cc1cc(C)c(C(=O)c2ccc(C(=O)N(C(C)C)C(C)C)cc2)c(C)c1,-4.4,22394*,-5.8,-0.9,0.2
O=C(Nc1ccc(Cl)cc1)C1Cc2c(-c3cccc(F)c3)ccnc2O1 (configuration not stated),-3.0,2994,-0.7,-0.6,-3.2
COc1ccc(CC(C(=O)Nc2cc(C)ccc2C)/C(N)=N/O)cc1 (configuration not stated),-0.9,16939*,-0.8,-7.1,-1.9
Cc1cc(C(=O)Nc2sc3c(c2C#N)CCC(C)C3)cs1 (configuration not stated),-2.1,17096*,-2.1,0.3,-1.5
COCCNC(=O)CSc1nc2ccc(N3CCOCC3)cc2c(=O)n1Cc1ccc(OC)cc1,10.6,4256,1.5,-0.3,-1.3
COCC(C)NCc1ccc(C)cc1C (configuration not stated),0.2,18417*,3.8,i,-0.2
COc1ccc(O)c(C2NC(CC(C)C)(C(=O)O)C3C(=O)N(Cc4ccccc4)C(=O)C23)c1 (configuration not stated),-0.9,16430*,-0.6,i,-2.0
CCn1cc(C(=O)NCc2ccc3c(c2)OCO3)c(=O)c2cc(S(=O)(=O)N(C)C)ccc21,3.4,9237,1.0,i,-1.7
O=C(Nc1cccc(C(F)(F)F)c1)N1CCC(c2nc(-c3ccc(F)cc3)no2)CC1,-2.9,20249*,2.0,i,-2.8
Cc1cc(C(=O)N/N=C/c2ccco2)n[nH]1,-3.0,1988,0.3,-0.6,-1.6
COc1ccc(C2SCC(=O)Nc3c2c(=O)[nH]n3C2CCCCCC2)cc1 (configuration not stated),-6.4,5946,-0.1,-0.3,-6.1
O=C1CCOc2cc(OCc3ccccc3)ccc21,-5.8,21171*,-4.0,-2.2,1.1
COc1ccc(C(=O)N2CCCC(N3CCN(c4ccccc4F)CC3)C2)c(OC)n1 (configuration not stated),6.0,4323,0.8,-0.4,4.3
COC(=O)c1cccc(N(CC(=O)NC2CCCC2)C(=O)CNC(=O)c2cccs2)c1,1.1,5335,-1.4,-1.5,0.0
CCOC(=O)c1c(-c2ccccc2)oc2ccc(O)c(CN3CCCC3)c12,-6.8,17165*,-1.6,i,-4.2
CC(C)COC(=O)c1cc(-c2ccc(/C=N/n3cnnc3)o2)ccc1Cl,-0.2,22229*,1.0,-1.2,-1.9
